Results: PubChem BioAssay (NCATS)
Inconclusive results are not listed. Values without a mark were called inactive. Activity calls are given as the source filed them. The call rests on the fitted dose curve; in most records, active means well fitted inhibition curve with a large enough effect; inconclusive means small, poorly fitted or top-dose-only effect, or effect the other way; inactive means flat fitted curve, though single readings scatter.

These compounds were tested against ATP-dependent 6-phosphofructokinase (Trypanosoma brucei brucei) (UniProt O15648) (assay: qHTS Assay to Find Inhibitors of T. brucei phosphofructokinase: hit validation (AID 492961;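 further: luminescence reports ADP formed as PFK phosphorylates fructose-6-phosphate with ATP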)). Settings: T. brucei PFK, ADP-Glo luminescence; series mostly up to 51.4 µM; activity change, negative = inhibition: at the top concentration.
In short: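 ADP-Glo luminescence read-out of ADP formed by 1.25 nM PFK from 0.1 mM ATP and 0.5 mM F6P (TEA pH 8.0, 45 min, RT). Compounds titrated; activity normalized to no-enzyme and full-enzyme controls.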
On the % scale 0 is the no-effect control and ±100 the full control effect.

Sequence of ATP-dependent 6-phosphofructokinase (Trypanosoma brucei brucei) (O15648 whole entry, looked up): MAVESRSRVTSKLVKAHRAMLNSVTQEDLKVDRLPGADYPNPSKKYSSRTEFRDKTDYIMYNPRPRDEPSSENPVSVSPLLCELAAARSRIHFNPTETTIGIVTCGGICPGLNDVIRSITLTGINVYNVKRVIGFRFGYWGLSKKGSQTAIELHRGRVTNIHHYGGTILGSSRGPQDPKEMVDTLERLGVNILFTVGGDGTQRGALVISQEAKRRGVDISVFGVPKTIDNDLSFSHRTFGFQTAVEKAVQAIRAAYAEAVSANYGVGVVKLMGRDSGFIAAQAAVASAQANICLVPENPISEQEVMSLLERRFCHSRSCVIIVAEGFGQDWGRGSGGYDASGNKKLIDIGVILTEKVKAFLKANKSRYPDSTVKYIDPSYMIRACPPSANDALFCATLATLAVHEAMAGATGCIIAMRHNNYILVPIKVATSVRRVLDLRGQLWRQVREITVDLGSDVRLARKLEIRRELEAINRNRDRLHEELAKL

| Compound | activity change, negative = inhibition | Potency |
| --- | --- | --- |
| CC(C)(C)C(=O)NCCCC(=O)O | -9.41% |  |
| CC1(C)CO[C@@H](CC(=O)O)CN1 | 0.092% |  |
| CCCCN(CCCC)CC(O)c1cc(Cl)cc2c1-c1ccc(Cl)cc1/C2=C/c1ccc(Cl)cc1 (stereo unspecified) | 0% |  |
| O=C(CCCN1CCN(c2ccccn2)CC1)c1ccc(F)cc1 | -6.19% |  |
| CCCCCCCCCCCCOS(=O)(=O)O | 2.49% |  |
| O=Cc1ccccc1C=O | -20.7% |  |
| CC(O)CN(CCN(CC(C)O)CC(C)O)CC(C)O (stereo unspecified) | -1.69% |  |
| O=C1NS(=O)(=O)c2ccccc21 | -5.28% |  |
| CCCCC(CC)COC(=O)c1ccccc1O (stereo unspecified) | -7.76% |  |
| O=c1cc[nH]c(=O)[nH]1 | -6.28% |  |
| CCOC(=O)c1ccc(O)cc1 | -5.94% |  |
| COc1ccc2c(c1)C(=O)N(CCc1ccc(S(=O)(=O)NC(=O)NC3CCCCC3)cc1)C(=O)C2(C)C | 10.5% [at 24.3 µM] |  |
| O=C1c2c(O)cccc2Cc2cccc(O)c21 | 22.2% |  |
| CCCOC(=O)c1ccccc1 | -0.936% |  |
| CCN(CC)CCSC(=O)C(c1ccccc1)c1ccccc1 |  | inactive |
| NS(=O)(=O)c1cc2c(cc1Cl)NC(CSCc1ccccc1)=NS2(=O)=O | -1.37% [at 24.3 µM] |  |
| N[C@@H](CSCCCO)C(=O)O | 9.99% |  |
| O=C(O)c1ccccc1-c1ccc(C(F)(F)F)cc1 | 9.22% |  |

| Compound | activity change, negative = inhibition | Potency |
| --- | --- | --- |
| O=C(O)CC(O)C(=O)O (stereo unspecified) | 2.45% |  |
| CCn1cc(C(=O)O)c(=O)c2cnc(N3CCNCC3)nc21 | -8.39% [at 24.3 µM] |  |
| Cc1cc(CC(=O)O)n(C)c1C(=O)c1ccc(Cl)cc1 |  | inactive |
| COc1ccccc1O | 3.66% |  |
| C[C@H](N)[C@H](O)c1cccc(O)c1 | 3.63% [at 24.3 µM] |  |
| [Cl][In]([Cl])[Cl] | 24.1% |  |
| Oc1cn2c(n1)Nc1ccc(Cl)c(Cl)c1C2 | 0% |  |
| CC(O)COc1ccccc1 (stereo unspecified) | -5.79% |  |
| NC(=O)N/N=C/c1ccc([N+](=O)[O-])o1 | 8.16% |  |
| O=c1[nH]c(=O)c2[nH]c(=O)[nH]c2[nH]1 | -3.38% |  |
| O=S(=O)(O)NC1CCCCC1 | 9.27% |  |
| COc1ccc2[nH]c(S(=O)Cc3ncc(C)c(OC)c3C)nc2n1 (stereo unspecified) | -1.44% |  |
| Cc1ccc(C(C)C)cc2c(C)ccc1-2 | 7.16% |  |
| COc1cc(C(=O)N2CCOCC2)cc(OC)c1OC |  | inactive |
| CCCCc1ncc(/C=C(\Cc2cccs2)C(=O)O)n1Cc1ccc(C(=O)O)cc1 | -3.84% |  |
| CCCCN(CCCC)CCCOC(=O)c1ccc(N)cc1 | 1.47% [at 24.3 µM] |  |
| Cn1cc[nH]c1=S | -5.51% [at 24.3 µM] |  |
| Cc1cccc(C)c1NC(=O)CN(CC(=O)O)CC(=O)O | 6.92% |  |
